# Laboratory results published in PubChem BioAssay.
# The source made the active and inactive calls. Unless noted, the rule behind the calls is not given here.
# What was measured:
# [1] = HepG2 liver cancer cell viability effects, profiling panel, resazurin fluorescence, 24 h, PK04 Diversity Set (AID 1172); details: higher = more signal; note: test concentration not given here
# [2] = basal S. cerevisiae growth modulation, no modifier, primary screen, OD600, strain BY4716, 24 h, basal condition (AID 1173); details: OD600, 24 h, higher = more signal, called active from +8 up or from −8 down
# [3] = MM1S myeloma cell viability, profiling panel, resazurin fluorescence, basal, 24 h, PK04 Diversity Set (AID 1174); details: higher = more signal, called active from +8 up or from −8 down;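 note: MM1S multiple myeloma cell line; test concentration not given here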
# [4] = molecular target: Dihydroorotate dehydrogenase (quinone), mitochondrial (Plasmodium falciparum (isolate 3D7)) (UniProt Q08210); assay: PfDHODH enzyme inhibitors, primary screen, biochemical, C-terminal His tag, absorbance 600 nm (AID 1175); details: DCIP absorbance 600 nm, higher = more signal, called active from +8 up or from −8 down;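 note: recombinant parasite enzyme with a five histidine tag at its C terminus; test concentration not given here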
# [5] = P. aeruginosa biofilm formation inhibitors, primary screen, strain PAO1, LB-PBS medium, absorbance 600 nm (AID 1176); note: test concentration not given here; details: P. aeruginosa PAO1 growth/biofilm, A600, 12 h; higher = more signal
# [6] = S. cerevisiae RM11-1a growth modifiers, primary screen, strain RM11-1a, OD600, basal, 24 h (AID 1177); details: OD600, 24 h, higher = more signal, called active from +8 up or from −8 down;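 note: cultures grown under basal conditions with no added stressor; test concentration not given here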
# [7] = E. coli acrAB mutant growth effects, primary screen, E. coli filamentation inducers, strain DRC39, OD650, 24 h (AID 1178); details: higher = more signal, called active from +8 up or from −8 down;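 note: growth measured as culture turbidity by optical density at 650 nm; test concentration not given here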
# [8] = E. coli acrAB mutant growth effects, primary screen, E. coli filamentation inducers, strain DRC39, OD650, 48 h (AID 1179);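 note: screen aims at cell division blockers that make cells filament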; details: E. coli DRC39 delta-acrAB growth, higher = more signal, called active from +8 up or from −8 down
# [9] = RPMI8226 myeloma cell viability, profiling panel, resazurin fluorescence, basal, 24 h, PK04 Diversity Set (AID 1180); details: higher = more signal;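 note: RPMI8826 multiple myeloma cell line at 5000 cells per well; test concentration not given here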
# [10] = molecular target: E3 ubiquitin-protein ligase XIAP (Homo sapiens) (UniProt P98170); assay: XIAP binders, primary screen, biophysical, small-molecule microarray, fluorescence 635 nm (AID 1181); details: small-molecule microarray binding, higher = more signal;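 note: score merges 667 nm emission and signal to noise over triplicate slides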
# Chain of E3 ubiquitin-protein ligase XIAP (Homo sapiens) (P98170 whole entry, looked up): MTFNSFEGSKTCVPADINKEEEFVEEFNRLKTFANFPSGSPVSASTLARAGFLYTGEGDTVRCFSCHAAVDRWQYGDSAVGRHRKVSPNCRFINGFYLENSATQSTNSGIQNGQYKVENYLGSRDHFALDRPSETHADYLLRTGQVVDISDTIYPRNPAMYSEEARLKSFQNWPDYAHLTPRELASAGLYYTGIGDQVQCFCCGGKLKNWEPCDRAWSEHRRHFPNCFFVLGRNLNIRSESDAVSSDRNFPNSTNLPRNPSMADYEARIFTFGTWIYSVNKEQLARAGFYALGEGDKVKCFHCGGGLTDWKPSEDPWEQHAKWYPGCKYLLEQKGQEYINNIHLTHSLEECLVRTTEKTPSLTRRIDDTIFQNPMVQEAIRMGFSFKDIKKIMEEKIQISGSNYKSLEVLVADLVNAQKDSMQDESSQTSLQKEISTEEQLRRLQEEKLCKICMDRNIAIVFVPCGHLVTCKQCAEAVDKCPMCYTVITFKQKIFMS
# Chain of Dihydroorotate dehydrogenase (quinone), mitochondrial (Plasmodium falciparum (isolate 3D7)) (Q08210 whole entry, looked up): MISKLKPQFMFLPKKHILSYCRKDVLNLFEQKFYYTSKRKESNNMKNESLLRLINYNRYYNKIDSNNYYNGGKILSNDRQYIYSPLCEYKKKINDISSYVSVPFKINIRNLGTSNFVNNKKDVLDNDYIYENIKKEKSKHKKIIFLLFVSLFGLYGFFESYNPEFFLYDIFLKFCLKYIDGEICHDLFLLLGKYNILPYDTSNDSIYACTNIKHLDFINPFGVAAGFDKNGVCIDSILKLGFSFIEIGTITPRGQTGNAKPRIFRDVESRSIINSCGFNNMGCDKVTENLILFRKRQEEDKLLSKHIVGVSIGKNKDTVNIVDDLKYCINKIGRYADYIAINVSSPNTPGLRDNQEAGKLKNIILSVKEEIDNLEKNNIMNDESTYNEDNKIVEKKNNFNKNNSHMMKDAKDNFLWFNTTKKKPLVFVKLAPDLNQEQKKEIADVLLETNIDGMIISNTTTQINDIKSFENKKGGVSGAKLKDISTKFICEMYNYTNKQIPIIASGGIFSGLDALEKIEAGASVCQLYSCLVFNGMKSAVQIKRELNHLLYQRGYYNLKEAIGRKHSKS
SMILES,z-score [1],z-score [2],z-score [3],composite z-score [4],z-score [5],z-score [6],z-score [7],z-score [8],z-score [9],composite z-score [10]
CCN1C(=O)[C@H]2[C@@H]3C(=CC[C@H]2C1=O)C(=O)[C@H]1O[C@H]1[C@H]3O,-1.22,-1.12 (inactive),-5.38 (inactive),-0.0207 (inactive),-0.978 (inactive),-0.628 (inactive),-0.615 (inactive),-0.788 (inactive),-2.17,0.334
C=C(C)C(=O)OC[C@H]1CN2[C@@H](CC[C@@H](C)[C@@H]2c2ccc(Br)cc2)C(=O)O1,0.497,-1.84 (inactive),-0.255 (inactive),0.672 (inactive),-0.136 (inactive),0.912 (inactive),0.644 (inactive),-1.77 (inactive),-0.314,0.256
CCOC(=O)[C@H](Cc1ccccc1)NC(=O)CCC1CC(OC(=O)NCc2ccc3c(c2)OCO3)CC2(CCCC(COC(=O)NCCOC)O2)O1 (stereo not given in full),0.0491,-0.914 (inactive),0.808 (inactive),-2.56 (inactive),-0.871 (inactive),0.0059 (inactive),-0.477 (inactive),0.525 (inactive),-0.0023,0.0374
CC(C)CON=C1C[C@@H](O)[C@@H](O)[C@@H]2[C@@H]3C(=O)N(C(C)(C)C)C(=O)[C@@H]3CC[C@@H]12,-0.685,-0.322 (inactive),0.4 (inactive),-1.88 (inactive),0.295 (inactive),-0.492 (inactive),0.796 (inactive),-1.13 (inactive),-0.463,-0.277
CC(C)C(=O)N[C@H]1CCCN1C(=O)C=Cc1ccccc1,-0.274,0.881 (inactive),-0.46 (inactive),0.581 (inactive),0.897 (inactive),1.18 (inactive),-0.0435 (inactive),-0.898 (inactive),-1.03,-0.0476
COc1ccc(OC[C@@H](CO)OC)cc1,-0.279,0.0175 (inactive),-0.143 (inactive),-0.591 (inactive),-0.364 (inactive),-0.334 (inactive),0.293 (inactive),0.178 (inactive),0.421,-0.0344
CCCNC(=O)OC[C@H]1O[C@H](CCON=C[C@@H](C)[C@H](OCc2ccccc2)C(C)C)C=C[C@@H]1Oc1ccc(OC)cc1,-0.208,-0.682 (inactive),-2.5 (inactive),-1.78 (inactive),-0.242 (inactive),-2.27 (inactive),0.0465 (inactive),0.428 (inactive),-0.58,-0.357
COc1ccc(-c2cnnc(CCCn3ccnc3-c3ccccc3)n2)cc1,-1.18,-0.72 (inactive),-0.891 (inactive),0.552 (inactive),1.17 (inactive),-0.252 (inactive),-0.867 (inactive),-0.634 (inactive),-1.38,-0.0143
COc1ccc(COC(=O)NN=C2C[C@@H](O)[C@@H](O)[C@@H]3[C@@H]4C(=O)N(C[C@@H]5CCCO5)C(=O)[C@@H]4CC[C@H]23)cc1,-0.161,1.29 (inactive),0.0829 (inactive),-0.395 (inactive),-0.0485 (inactive),0.293 (inactive),0.16 (inactive),0.0875 (inactive),-0.631,0.0679
COC(=O)[C@@H]1CC[C@H](C)[C@@H](c2ccc(C)cc2)N1C(=O)c1ccc(C=NOC[C@H]2O[C@H](c3ccccc3)C=C[C@@H]2Oc2ccc(OC)cc2)cc1,0.158,0.856 (inactive),-0.0983 (inactive),0.13 (inactive),0.0282 (inactive),0.386 (inactive),-0.469 (inactive),-0.499 (inactive),0.539,-0.0773
O=C1[C@H]2CCn3c(=O)n(Cc4cc5c(cc4Cl)OCO5)c(=O)n3[C@H]2[C@H](O)[C@@H]2O[C@H]12,-0.581,-0.0756 (inactive),-1.3 (inactive),-0.877 (inactive),-0.838 (inactive),0.533 (inactive),0.552 (inactive),0.669 (inactive),-1.3,-0.146
CO[C@@H]1COC(=O)[C@H](CCSC)NC(=O)CC=C[C@@H](C)COC(=O)[C@@H]2CCCN2C(=O)CC=C[C@H]1C,0.64,-0.691 (inactive),0.89 (inactive),-0.0517 (inactive),-0.92 (inactive),-0.572 (inactive),-0.0629 (inactive),-0.733 (inactive),0.652,-0.0277
CCOC(=O)CCN1C(=O)[C@H]2[C@H]3[C@H](O)[C@H](O)CC(=NOCC(C)C)[C@@H]3CC[C@H]2C1=O,-0.452,-0.824 (inactive),-0.665 (inactive),-0.449 (inactive),0.377 (inactive),-0.992 (inactive),-0.268 (inactive),-0.321 (inactive),-0.889,0.0819
COc1ccc(O[C@H]2C=C[C@@H](c3ccccc3)O[C@@H]2CON=C2c3cc(OC)ccc3O[C@H](c3cccc(OC)c3)[C@H]2O)cc1,-0.568,0.311 (inactive),-0.89 (inactive),0.586 (inactive),1.53 (inactive),0.041 (inactive),0.779 (inactive),-0.824 (inactive),-0.387,-0.206
COC(=O)[C@H](C)NC(=O)CC=C[C@@H](C)[C@@H]1C=C[C@H](O)[C@@H](CO)O1,-0.261,0.104 (inactive),-0.543 (inactive),-0.0763 (inactive),0.25 (inactive),0.253 (inactive),0.64 (inactive),0.384 (inactive),-0.845,0.0623
Cc1cc(C)c(-c2cc([C@H](C)ON=C[C@@H](C)[C@H](OCc3ccccc3)C(C)C)on2)c(C)c1,-0.811,0.462 (inactive),-0.258 (inactive),-0.382 (inactive),-0.23 (inactive),0.255 (inactive),0.262 (inactive),0.336 (inactive),-0.522,0.02
CC(=O)OC[C@H]1O[C@H](CC=NOC[C@@H](O)COCc2ccco2)C=C[C@@H]1OC(C)=O,-0.13,0.0523 (inactive),0.166 (inactive),-0.554 (inactive),-1.26 (inactive),0.178 (inactive),0.574 (inactive),0.924 (inactive),0.396,-0.306
C=CC[C@@H]1C=C[C@H](ON=C2C[C@@H](O)[C@@H](O)[C@@H]3[C@@H]4C(=O)N(CC)C(=O)[C@@H]4CC[C@@H]23)[C@@H](CO)O1,-1.05,-0.099 (inactive),-0.415 (inactive),-2.18 (inactive),-0.0781 (inactive),-0.466 (inactive),-0.939 (inactive),-1.5 (inactive),-0.216,-0.289
CCN1C(=O)[C@H]2[C@H]3[C@H](O)[C@H](O)CC(=NOCC[C@@H]4C=C[C@H](OC(C)=O)[C@@H](COC(C)=O)O4)[C@@H]3CC[C@H]2C1=O,-1.02,0.508 (inactive),-1.85 (inactive),-0.666 (inactive),1.22 (inactive),-0.183 (inactive),0.178 (inactive),-0.0655 (inactive),-1.05,0.134
CO[C@@H]1COC(=O)[C@H](COCc2ccccc2)NC(=O)CC=C[C@@H](C)[C@H](OC)COC(=O)[C@@H](C)NC(=O)CC=C[C@H]1C,0.532,-1.01 (inactive),-2.05 (inactive),0.262 (inactive),-0.908 (inactive),0.496 (inactive),1.4 (inactive),0.287 (inactive),-0.795,-0.0939
C=CC[C@@H]1C=CC(ON=C(C)C)[C@@H](CO)O1 (stereo not given in full),-0.689,0.381 (inactive),-0.389 (inactive),0.532 (inactive),-0.254 (inactive),1.1 (inactive),0.832 (inactive),-1.16 (inactive),0.283,-0.267
COC(=O)[C@H](Cc1ccccc1)NC(=O)[C@@H](C)CO,-0.427,-0.462 (inactive),-0.0481 (inactive),-2.16 (inactive),0.733 (inactive),0.0469 (inactive),-1.48 (inactive),-0.84 (inactive),-0.376,0.0154
COC(=O)CC=C[C@@H](C)[C@@H](C=NOC[C@@H](C)[C@H](OCc1ccccc1)C(C)C)OC,-1.01,0.285 (inactive),0.405 (inactive),0.957 (inactive),-0.892 (inactive),0.169 (inactive),-0.213 (inactive),-0.442 (inactive),-0.286,-0.118
O=C1C[C@@H](O)[C@@H](O)[C@@H]2[C@@H]3C(=O)N(Cc4ccccc4)C(=O)[C@@H]3CC[C@H]12,-0.252,-0.425 (inactive),-0.136 (inactive),0.318 (inactive),0.188 (inactive),-0.163 (inactive),-0.418 (inactive),-0.779 (inactive),-0.14,0.468
CC(C)[C@@H](OCc1ccccc1)[C@H](C)C=NO[C@H](C)c1cn([C@@H]2COC[C@H]2O)nn1,-0.507,-1.28 (inactive),-0.648 (inactive),-0.498 (inactive),-0.0296 (inactive),-0.0941 (inactive),0.462 (inactive),0.178 (inactive),-0.64,-0.173
C[C@@H]1CC[C@H]2C(=O)N3[C@@H](CC[C@@H](C)[C@@H]3c3ccc(Br)cc3)C(=O)N2[C@H]1c1ccc(Br)cc1,-0.346,0.0314 (inactive),0.208 (inactive),0.553 (inactive),-0.27 (inactive),0.973 (inactive),-0.124 (inactive),-1.38 (inactive),0.102,-0.0056
